Records with an inconclusive call do not appear. Where a call stands in place of a potency, no number is given. The source made the active and inactive calls. Calls come from the whole dose curve; as a rule, active = well fitted activation curve with a large enough effect in the signal ratio in the repeat runs (not every such curve was filed as active); inconclusive = weak or mixed curves, or effect the other way; inactive = flat fitted curve, though single readings scatter; the % refers to the signal ratio.
biological target: Estrogen receptor beta (Homo sapiens) (UniProt Q92731); assay: qHTS assay to identify small molecule agonists of the estrogen receptor beta (ER-beta) signaling pathway (AID 1259377); settings: ER-beta-UAS-bla HEK293T, beta-lactamase FRET ratio, 16 h; series mostly up to 92.4 µM
Sequence (Q92731 whole entry, looked up): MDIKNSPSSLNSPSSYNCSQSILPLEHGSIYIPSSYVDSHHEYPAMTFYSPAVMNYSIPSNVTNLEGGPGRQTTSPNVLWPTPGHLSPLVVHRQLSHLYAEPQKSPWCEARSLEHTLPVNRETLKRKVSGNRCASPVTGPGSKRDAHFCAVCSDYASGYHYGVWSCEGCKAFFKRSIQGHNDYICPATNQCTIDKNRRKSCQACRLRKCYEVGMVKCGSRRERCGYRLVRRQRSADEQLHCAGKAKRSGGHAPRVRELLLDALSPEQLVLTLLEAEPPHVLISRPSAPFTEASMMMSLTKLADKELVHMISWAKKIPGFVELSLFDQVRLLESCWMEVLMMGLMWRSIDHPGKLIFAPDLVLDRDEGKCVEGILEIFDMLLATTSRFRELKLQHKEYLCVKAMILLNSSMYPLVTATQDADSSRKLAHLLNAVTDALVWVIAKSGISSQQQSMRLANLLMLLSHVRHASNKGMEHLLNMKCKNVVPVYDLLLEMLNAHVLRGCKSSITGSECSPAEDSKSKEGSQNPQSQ
Method in brief: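 Measured by fluorescence intensity from a B/G FRET beta-lactamase substrate (2 h, room temperature) in ER-beta-UAS-bla HEK293T cells treated with DMSO-dissolved compounds for 16 hr at 37C and 5% CO2.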

| SMILES | Potency |
| --- | --- |
| N/C(=N\N=C\c1ccc(Cl)cc1)N/N=C/c1ccc(Cl)cc1 | inactive |
| C[C@@H]1C[C@H]2[C@@H]3CCC4=CC(=O)C=C[C@]4(C)[C@@]3(Cl)[C@@H](O)C[C@]2(C)[C@@]1(OC(=O)c1ccco1)C(=O)CCl | inactive |
| CCCC(C)c1ccccc1O (centres undefined) | inactive |
| OCCN1CCN(CC/C=C2/c3ccccc3Sc3ccc(C(F)(F)F)cc32)CC1 | inactive |
| Clc1ccc(C(Cn2ccnc2)OCc2ccc(Sc3ccccc3)cc2)c(Cl)c1 (centres undefined) | inactive |
| CC1(C)CCC(C)(C)c2cc(C(=O)Nc3ccc(C(=O)O)cc3)ccc21 | inactive |
| CN(C)CCCOC1(Cc2ccccc2)CCCCCC1 | inactive |
| CCCCN1C(=O)[C@@H]([C@H](O)C2CCCCC2)NC(=O)C12CCN(Cc1ccc(Oc3ccc(C(=O)O)cc3)cc1)CC2 | inactive |
| CC(=O)S[C@@H]1CC2=CC(=O)CC[C@]2(C)[C@H]2CC[C@@]3(C)[C@@H](CC[C@@]34CCC(=O)O4)[C@H]12 | inactive |
